Screen size: about 420,000 compounds; about 64,000 (15%) were called active. About 27% were inconclusive and are not listed. Calls come from the whole dose curve; as a rule, active = well fitted inhibition curve with a large enough effect; inconclusive = small, poorly fitted or top-dose-only effect; inactive = flat fitted curve, though single readings scatter. These entries were drawn from the full list.
Assay: qHTS for Inhibitors of human tyrosyl-DNA phosphodiesterase 1 (TDP1): qHTS in cells in absence of CPT; note: nearly all actives have a fitted effect of over 55% in size
Conditions: DT40 Tdp1-/- hTDP1 cells, no CPT, ATP luminescence, 48 h; activity change, negative = growth inhibition: at 46.2 µM (top of the series)
In short: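 No-CPT arm: Tdp1-/-;hTDP1 DT40 cells (400/well) plus compounds, incubated ≥48 hr at 37 °C. Readout CellTiter-Glo luminescence.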
% is set by controls: 0 for no effect and ±100 for the full control effect; potency is the fitted concentration of half-maximal effect.

| SMILES | activity change, negative = growth inhibition | Potency |
| --- | --- | --- |
| Cc1c(CCC(=O)N[C@@H](CC(C)C)C(=O)O)c(=O)oc2c(C)c3oc4c(c3cc12)CCCC4 | -5.98% (inactive) |  |
| N#Cc1c(NC(=O)c2ccc(N3CCOCC3)c([N+](=O)[O-])c2)sc2c1CCCC2 |  | 6.51 µM (active) |
| COc1ccc2oc(N)c(C=O)c(=O)c2c1 | 0.424% (inactive) |  |
| O=C(N/N=C/c1cccnc1)c1ccc(NC(=O)c2ccc(F)cc2)cc1 | -26.4% (inactive) |  |
| O=C1CCCC2=C1C(c1cccs1)n1nc(SCc3ccccc3)nc1N2 (configuration not stated) |  | 14.6 µM (active) |
| CCC(Oc1ccccc1C)C(=O)Nc1ccc(S(=O)(=O)Nc2cc(C)on2)cc1 (configuration not stated) | -6.61% (inactive) |  |
| Cc1nc(NNC(=O)c2ccccc2)cc(-c2ccccc2)n1 | -10.7% (inactive) |  |
| Cc1cccc(CN2CCN(Cc3cnn(-c4ccccc4F)c3)CC2CCO)n1 (configuration not stated) | -16% (inactive) |  |
| O=C(NCc1ccco1)c1nn2cccnc2c1Cl | -1.24% (inactive) |  |
| CNCC(O)c1ccc(O)c(O)c1 (configuration not stated) | -15.9% (inactive) |  |
| Cc1cccc(OCC(=O)N(Cc2ccc(C(C)C)cc2)Cc2ccco2)c1C |  | 20.6 µM (active) |
| O=C(CNC(=O)c1ccc(-c2ccccc2)cc1)OCc1ccc(Cl)cc1 | -16.5% (inactive) |  |
| CC(=O)c1cc(C#N)c(SCC(=O)C(C)(C)C)nc1C |  | 3.16 µM (active) |
| CCOC(=O)c1ccc(NC(=O)Cn2cnc3cc(C)c(C)cc32)cc1 |  | 0.517 µM (active) |
| O=C(NC1CCCCC1)C(c1cc2ccccc2o1)n1c(=O)c(-c2ccco2)nc2ccccc21 (configuration not stated) |  | 16.4 µM (active) |
| COc1ccc(NC(=O)N2CCCC2C(=O)NCc2ccccc2Cl)cc1 (configuration not stated) | -17.8% (inactive) |  |
| CCN(CC)S(=O)(=O)c1ccc2c(c1)N(CC(=O)NCc1ccccc1)C(=O)CS2 | -10.2% (inactive) |  |
| CCC(C)NC(=O)c1ccccc1NC(=O)c1ccccc1N(C)S(C)(=O)=O (configuration not stated) | -19.8% (inactive) |  |
| COc1ccccc1C(=O)NCCC(=O)NCC(c1ccco1)N1CCCCC1 (configuration not stated) | -8.25% (inactive) |  |
| COc1ccc(CCN2C(=O)C3CC=C(C)CC3C2=O)cc1OC (configuration not stated) | -29.3% (inactive) |  |
| CC(Sc1ncnc2c1cnn2-c1ccccc1)C(=O)Nc1ccc(N2CCOCC2)cc1 (configuration not stated) | -1.88% (inactive) |  |
| CCCC(C)C(=O)Nc1ccc(NC(C)=O)cc1 (configuration not stated) | -14% (inactive) |  |
| COc1cccc(CNC(=O)CCCC(=O)Nc2cccc([N+](=O)[O-])c2)c1 | -1.7% (inactive) |  |
| COCCOC(=O)C1=C(C)NC(=O)NC1c1ccc(Cl)cc1 (configuration not stated) | -8.4% (inactive) |  |
| Cc1noc(C)c1COC(=O)COc1ccc(-c2ccccc2)cc1 | 8.63% (inactive) |  |
| COc1ccc(NS(=O)(=O)c2cccc(C(=O)NCCc3ccc(S(N)(=O)=O)cc3)c2)cc1 | -13.7% (inactive) |  |

| SMILES | activity change, negative = growth inhibition | Potency |
| --- | --- | --- |
| COc1ccc(OC)c(CN2CCN(C(=O)CNC(=O)c3cc(C)cc(C)c3)CC2)c1 | -16.9% (inactive) |  |
| CCCS(=O)(=O)c1c(Nc2ccccc2C)sc(C(=O)c2ccccc2)c1N |  | 16.4 µM (active) |
| CN1CCN(C(=O)/C(=C\c2cccs2)NC(=O)c2cccs2)CC1 | -7.36% (inactive) |  |
| CC(=O)Nc1ccc(S(=O)(=O)NC2(C(F)(F)F)C(=O)Nc3c2c(=O)[nH]c(=O)n3Cc2ccccc2)cc1 (configuration not stated) | -32.8% (inactive) |  |
| CCOc1cc(NC(=O)Nc2ccccc2)c(OCC)cc1NC(=O)CC | -29.2% (inactive) |  |
| COc1cc(-c2nnn(CC(=O)NCc3ccccc3)n2)cc(OC)c1OC |  | 14.6 µM (active) |
| CCC1Oc2ccc(Cl)cc2N(CC(=O)O)C1=O (configuration not stated) | -17.8% (inactive) |  |
| Cc1nc(SCc2ccc(F)cc2)c([N+](=O)[O-])[nH]1 | -10.3% (inactive) |  |
| COc1ccc(CN2CCNC(=O)C2CC(=O)NCc2cn[nH]c2-c2ccccc2)c(F)c1 (configuration not stated) | -16.8% (inactive) |  |
| CCC(C)[C@@H](C(=O)N1CCNCC1)n1cc(CCCCN)nn1 (some centres not stated) | -5.37% (inactive) |  |
| CCC(=O)Nc1sc(C(=O)N2CCCCC2)c(C)c1C#N | 3.68% (inactive) |  |
| O=C(Nc1cccc2c1CCCC2)c1ccc(F)cc1 | -28.2% (inactive) |  |
| Cc1ccc(C2=Nc3c(ccc4ccccc34)C(c3ccncc3)=NN2)cc1 |  | 11.6 µM (active) |
| O=S(=O)(O)c1nc2ccccc2n1Cc1ccc(Cl)cc1Cl | -26.9% (inactive) |  |
| CCOC(=O)CSc1nnc(CNC(=O)c2cccs2)n1-c1cc(OC)ccc1OC | 0.211% (inactive) |  |
| COc1cc(C(=O)Nc2ccc(-n3c(C)nc4ccccc4c3=O)cc2)cc(OC)c1OC |  | 18.4 µM (active) |
| COCCCNC(=O)CN1CCN(Cc2ccccc2Cl)C1=O | -3.14% (inactive) |  |
| CC1(NC(=O)CCS(=O)(=O)c2ccc(Cl)cc2)CCS(=O)(=O)C1 (configuration not stated) | 16.3% (inactive) |  |
| Cc1snc(SCc2c(F)cccc2Cl)c1C#N | -25.5% (inactive) |  |
| Cc1cc(C(=O)OC(C)C(=O)Nc2cccc(S(=O)(=O)N3CCOCC3)c2)c(C)o1 (configuration not stated) | -31.2% (inactive) |  |
| NC(=O)C1CCN(C2OC(=O)c3ccccc32)CC1 (configuration not stated) | -8.31% (inactive) |  |
| O=C(c1cccc(C(=O)N2CCc3ccccc32)n1)N1CCc2ccccc21 | -27% (inactive) |  |
| Cc1cc(NCc2cccnc2)no1 | -4.16% (inactive) |  |
| CSCCC(NC(=O)c1ccco1)C(=O)OCC(=O)Nc1ncc(Cl)c(C)c1Cl (configuration not stated) | -20% (inactive) |  |
| COc1ccc(NC(=O)Cn2cc(C(=O)c3ccncc3)c(=O)c3cc(C)ccc32)cc1Cl | -7.3% (inactive) |  |
| Cc1nccn1-c1ccc(NC(=O)[C@H]2O[C@@H](n3ccc(=O)[nH]c3=O)[C@H](O)[C@@H]2O)cc1 | -4.65% (inactive) |  |

— PubChem BioAssay AID686978 (National Center for Advancing Translational Sciences (NCATS), 2013)
